{
  "source": "ChEMBL document CHEMBL4513216",
  "about": "“Probing the Open Global Health Chemical Diversity Library for Multistage-Active Starting Points for Next-Generation Antimalarials” (ACS Infect Dis, 2020)",
  "note": "Hit rate of the full screen: of about 68,000 compounds, about 2,700 (4%) showed an effect of 50% or more. The sample as a whole holds a higher share of strong results than the screen did.",
  "data": [
    {"tested_on": "Plasmodium berghei", "experiment": "Screen against P. berghei liver stage (PbLuc), transformed with Luciferase, at 2uM", "format": "functional, HepG2", "settings": "tested at 2 uM", "units": {"INHIBITION": "%"}, "values": [
      {"smiles": "COC(=O)[C@H]1C[C@@H](O)CCN1S(=O)(=O)c1ccc(F)cc1F", "INHIBITION": 16.25},
      {"smiles": "Cn1cc(C(=O)Nc2cccc(CCN3CCCC3)c2)ccc1=O", "INHIBITION": -51.94},
      {"smiles": "Cc1cnc(N2CCC3(CCN(CC4CCCC4)C3=O)CC2)nc1", "INHIBITION": 45.28},
      {"smiles": "O=C1CC[C@@H]2[C@@H](CCN2C(=O)c2ccsc2)N1Cc1ccncc1", "INHIBITION": 37.48},
      {"smiles": "CCn1cc(S(=O)(=O)NCC(OC)c2ccccc2)cn1", "note": "(stereo not given)", "INHIBITION": 58.12},
      {"smiles": "COc1cccc(Cn2c(C)c(C)oc2=O)c1OC", "INHIBITION": 23.87},
      {"smiles": "Cc1nnc(NC(=O)NCc2ccc(OC3CCCC3)nc2)s1", "INHIBITION": 12.74},
      {"smiles": "COc1ccc(CC(=O)N2CCC(c3nncn3C)CC2)cc1F", "INHIBITION": 54},
      {"smiles": "CN1CC(=O)N(c2cnn(C)c2)CC12CCN(C(=O)c1ccsc1)C2", "note": "(stereo not given)", "INHIBITION": -6.94},
      {"smiles": "O=C(Nc1ccccc1)N1CCN(Cc2noc(C3CC3)n2)CC1", "INHIBITION": 31.7},
      {"smiles": "CC(C)N1CC[C@H](c2nc3ccc(C(F)(F)F)cc3[nH]2)C1", "INHIBITION": 4},
      {"smiles": "Cc1nn(C)cc1CN1CCC(c2ncc(Cl)cc2S(C)(=O)=O)CC1", "INHIBITION": 20.51},
      {"smiles": "Cc1csc(C(Cc2ccsc2)NC(=O)CN(C)Cc2ccccn2)n1", "note": "(stereo not given)", "INHIBITION": 7.39},
      {"smiles": "COc1cccc(C2(C(=O)NC3CCc4nccn4C3)CCCC2)c1", "note": "(stereo not given)", "INHIBITION": -5.74},
      {"smiles": "COC[C@]12COC[C@H]1CN(C(=O)c1ccc(F)cc1C)C2", "INHIBITION": 57.85},
      {"smiles": "CC(NC(=O)NCCCn1cccn1)c1cccnc1", "note": "(stereo not given)", "INHIBITION": -8.05},
      {"smiles": "CCCn1cc(Cl)c(C(=O)N2C[C@H]3CC(OC)C[C@H]3C2)n1", "note": "(stereo not given in full)", "INHIBITION": -13.75},
      {"smiles": "CN(C1CCN(c2ccccn2)CC1)S(=O)(=O)c1cccc(F)c1", "INHIBITION": 15.38},
      {"smiles": "CC(=O)N1CCN(C(=O)c2[nH]nnc2Nc2ccccc2F)CC1", "INHIBITION": -66.39},
      {"smiles": "CCS(=O)(=O)N1CCC(c2nnc(C3CC3)o2)CC1", "INHIBITION": 54.82},
      {"smiles": "COCC(O)CN(C)c1ccnc2ccc(Cl)cc12", "note": "(stereo not given)", "INHIBITION": -33.34},
      {"smiles": "COc1ccccc1CNC(=O)CN(C)C(C)c1nccs1", "note": "(stereo not given)", "INHIBITION": 38.91},
      {"smiles": "Cc1nccn1C1CCCN(C(=O)c2ccc(N(C)C)nn2)C1", "note": "(stereo not given)", "INHIBITION": 19.35},
      {"smiles": "O=C(NCc1noc(C2CCCO2)n1)c1cn2ccsc2n1", "note": "(stereo not given)", "INHIBITION": 22.09},
      {"smiles": "CNC(=O)C1CCN(Cc2cc3c(cc2O)CCC3)CC1", "INHIBITION": -23.73},
      {"smiles": "C[C@@H]1CN(C(=O)c2ccsc2)C[C@]12CCN(c1ccsc1)C2=O", "INHIBITION": -1.79},
      {"smiles": "Cn1cccc1C(=O)N1CC2(CCN(C(=O)c3cccnc3)C2)C1", "INHIBITION": 21.77},
      {"smiles": "CCN(CC)c1ncc(Cl)c(C(=O)NC2CCC(O)CC2)n1", "note": "(stereo not given)", "INHIBITION": -2.22},
      {"smiles": "NC(=O)CCn1cc(CNCc2csc(N)n2)c2ccccc21", "INHIBITION": 72.49},
      {"smiles": "Cn1cc(CN2CCCC(c3nc(O)cc(-c4cccs4)n3)C2)cn1", "note": "(stereo not given)", "INHIBITION": 32.24},
      {"smiles": "Cc1cnn(CC2CCCN2C(=O)c2ccccc2-n2cnnn2)c1", "note": "(stereo not given)", "INHIBITION": 21.39},
      {"smiles": "COCCCNC(=O)c1cn(C(C)C)cc2c(=O)[nH]nc1-2", "INHIBITION": 15.34},
      {"smiles": "Cn1cnc(S(=O)(=O)NCC2(O)CCc3ccccc32)c1", "note": "(stereo not given)", "INHIBITION": 30.34},
      {"smiles": "CCCc1cc(=O)[nH]c(-c2cccc(CN3CCN4CCCC4C3)c2)n1", "note": "(stereo not given)", "INHIBITION": -19.98},
      {"smiles": "O=C(Nc1ccccc1)N1C[C@@H]2C[C@H](C(=O)N3CCOCC3)[C@H](C1)O2", "INHIBITION": 24.15},
      {"smiles": "CC(=O)c1c(F)cccc1NCC(O)C1CC1", "note": "(stereo not given)", "INHIBITION": 31.96},
      {"smiles": "CCN(CC)S(=O)(=O)N1CCC(c2nccn2Cc2ccccn2)CC1", "INHIBITION": -28.42},
      {"smiles": "CC(C)c1nc2c(n1C)CCN(CCS(=O)(=O)c1ccccc1)C2", "INHIBITION": 18.35},
      {"smiles": "CCN(C)C(=O)c1cccc(S(=O)(=O)NCCc2nc(C)cc(=O)[nH]2)c1", "INHIBITION": 7.83},
      {"smiles": "CC(C)N1CCC(CC(=O)NCCc2cc(O)ncn2)CC1", "INHIBITION": 60.59},
      {"smiles": "Cc1nc(CC(=O)N2CCN(CCOc3ccccc3)CC2)cs1", "INHIBITION": 65.5},
      {"smiles": "CCN(CC)C1(Cc2cc(COC)on2)COC1", "INHIBITION": 52.36},
      {"smiles": "Cc1cc(C)n(CC2CCCCN2CCC(=O)Nc2cc(C)on2)n1", "note": "(stereo not given)", "INHIBITION": 21.39},
      {"smiles": "CN(C)CCNC(=O)c1ccc(OC2CCN(C(=O)CO)CC2)c(Cl)c1", "INHIBITION": 14.63},
      {"smiles": "O=C(c1cccnc1O)N(Cc1cccs1)CC1CCCO1", "note": "(stereo not given)", "INHIBITION": 64.9},
      {"smiles": "Cc1cc(-c2cnc(C)nc2CN(C)C(=O)c2ccccn2)on1", "INHIBITION": -0.54},
      {"smiles": "C=c1ccoc1=C1NN=C(CNC2CCCN(c3cccnn3)C2)O1", "note": "(stereo not given)", "INHIBITION": 7.01},
      {"smiles": "O=C(C1COCCO1)N1CCN(Cc2ccc3c(c2)CCO3)CC1", "note": "(stereo not given)", "INHIBITION": 83.96},
      {"smiles": "CN1CCC(c2cccc(-c3ccc(C(=O)O)cc3)n2)CC1", "INHIBITION": -39.93},
      {"smiles": "CC(NC(=O)N1CCCN(CC(F)F)CC1)c1ccco1", "note": "(stereo not given)", "INHIBITION": 1.06},
      {"smiles": "Cc1cccc(N2CCC3(CCN(C(=O)c4cccnc4)CC3)C2)n1", "INHIBITION": 7.29},
      {"smiles": "Cc1cc(NC(=O)CN2CCN(c3nccs3)C(C)C2)no1", "note": "(stereo not given)", "INHIBITION": -2.82},
      {"smiles": "CCc1ccc(CN(C)c2cc(COC)nc3ccnn23)cc1", "INHIBITION": 14.96},
      {"smiles": "COc1cccc(CCC2CCCN(C(=O)c3ccccn3)C2)c1", "note": "(stereo not given)", "INHIBITION": 26.74},
      {"smiles": "CSCC(C)(O)CNc1cccc(F)c1C#N", "note": "(stereo not given)", "INHIBITION": 52.6},
      {"smiles": "CCn1cc(NC(=O)Nc2ccc3c(c2)OCCO3)cn1", "INHIBITION": -27.62},
      {"smiles": "Cc1cc(C)n(CC2(CNC(=O)C(c3ccccc3F)N(C)C)CC2)n1", "note": "(stereo not given)", "INHIBITION": 55.85},
      {"smiles": "Cc1ncsc1C(=O)N1CCN(CCC(C)C)CC1", "INHIBITION": 71.95},
      {"smiles": "Cc1ccccc1N1CCN(C(=O)CC(C)C)CC1", "INHIBITION": 56.49},
      {"smiles": "Cn1cnnc1S(=O)(=O)C1CCN(C(=O)c2ccco2)CC1", "INHIBITION": 31.78},
      {"smiles": "Cc1nnsc1CN(C)Cc1ccc(C(=O)Nc2sccc2C#N)cc1", "INHIBITION": 67.28},
      {"smiles": "COc1ccccc1C(C)(C)NC(=O)Nc1ccc(F)c(C(N)=O)c1", "INHIBITION": 20.21},
      {"smiles": "CN(C)CCN1CCCC12CCN(Cc1nccn1C)CC2", "INHIBITION": 37.75},
      {"smiles": "O=C1NCC(C(=O)Nc2ncc(Cc3ccccc3)s2)N1", "note": "(stereo not given)", "INHIBITION": 53.98},
      {"smiles": "CCC(O)CN1CCN(C(=O)c2cccn2Cc2ccncc2)CC1", "note": "(stereo not given)", "INHIBITION": -21.72},
      {"smiles": "CC1(C)CN(C(=O)c2occc2COc2cccc(C#N)c2)CCO1", "INHIBITION": -0.41},
      {"smiles": "Cn1cnc(S(=O)(=O)N2CC3(CCN(c4ccccc4)C3)C2)c1", "INHIBITION": 15.42},
      {"smiles": "CC(C)CN1CCC2(CCN(CC3CC3)CC2)C1=O", "INHIBITION": 16.25},
      {"smiles": "Cc1cc(Cn2cc(C#N)c(=O)c3ccccc32)no1", "INHIBITION": -0.45},
      {"smiles": "Cc1cnn(CCNCC(O)COc2ccc(F)cc2)c1", "note": "(stereo not given)", "INHIBITION": -0.05}
    ]}
  ]
}
